Data on 40 compounds can be found in PubChem BioAssay AID493169 (National Center for Advancing Translational Sciences (NCATS), 2011).

Records with an inconclusive call do not appear. Where a call stands in place of a potency, no number is given. Calls of active or inactive are those of the source. Calls follow the shape of the dose curve; as a rule, active = well fitted inhibition curve with a large enough effect; inconclusive = small, poorly fitted or top-dose-only effect; inactive = flat fitted curve, though single readings scatter.
Potency is read from the fitted curve at half-maximal effect.

The test in a line: CHOP2 Reporter Counterscreen Assay for Inhibitors of Ubiquitin-specific Protease USP2a.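 Also: activated enterokinase alone at 50 pM in a cell-free format rather than USP2a or CHOP2; nearly all actives have a fitted effect of over 55% in size.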 The note with it: purified enterokinase, fluorogenic substrate, 485/531 nm; series mostly up to 38.3 µM. The procedure, abridged:
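Fluorescence (485/531 nm) read 10 min after adding 25nM reporter substrate to 50 pM activated EK preincubated 30 min RT with compound; Tris pH 8.0/CaCl2/CHAPS buffer. Data normalized to buffer-alone inhibition; concentration-response curves fitted.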
On to `O=C(CSc1nnc(SCc2ccccc2)s1)N/N=C/c1c[nH]c2ccccc12`, for which the Potency result was “inactive”. Turning to `O=C(c1cccc(F)c1)N1CCN(S(=O)(=O)c2ccccc2)CC1`, the Potency entry was “inactive”. The result for `COCCn1c(SCC(=O)Nc2cc(C)on2)nnc1-c1ccccc1` reads “inactive”; that for `CCn1c(SCC(=O)NCCc2ccccc2)nnc1-c1cccs1`, “inactive”. Consider `COc1ccc(-c2cc(C(F)(F)F)nc(S(C)(=O)=O)n2)cc1`, for which the Potency result was “inactive”. `COc1ccc(CCN2C(=O)/C(=C\c3ccco3)SC2=S)cc1OC`: the Potency entry is “inactive”. On to `O=C(Oc1ccccc1C(=O)Nc1ccccc1)c1ccccc1Br`, for which the Potency result is “inactive”. Take `CC(C)C(C(=O)O)N1C(=O)/C(=C/C=C/c2ccco2)SC1=S` (stereo not given): the Potency was 2 µM (active). Regarding `Cc1cnc(N)c2c(=O)oc3ccccc3c12`, the Potency entry was “inactive”. On to `c1ccc(Nc2c3c(nc4ncnn24)CCC3)cc1`, for which the Potency entry was “inactive”. For the compound `COC(=O)[C@@]12CCCCN1[C@H](c1ccc(-c3ccc(Cl)c(Cl)c3)cc1)[C@H]1C(=O)N(C)C(=O)[C@H]12`, the Potency entry is “inactive”. In the case of `CC(/C=N/NC(=O)c1cc(-c2cccs2)[nH]n1)=C\c1ccccc1`, the Potency entry is “inactive”. Regarding `Cc1c(C(=O)Nc2ccc3c4c(cccc24)CC3)cccc1[N+](=O)[O-]`, the Potency entry was “inactive”. In the case of `O=c1oc2c(CN3CCCCC3)c(O)ccc2c2c1CCCCC2`, the Potency entry is “inactive”. For `O=C(C[n+]1ccc(-c2cc(C(=O)Nc3cccc(C(F)(F)F)c3)c3ccccc3n2)cc1)c1cccc([N+](=O)[O-])c1`, the Potency result is “inactive”. The result for `Cn1c(C(=O)NCCN2CCOCC2)cc2c(=O)n(C)c3ccccc3c21` reads “inactive”; that for `O=C(Nc1ccc(Oc2ccc(Cl)cc2)cc1)c1ncn[nH]1`, “inactive”.

For the compound `O=C(Nc1nnc(-c2ccco2)s1)C1CCCCC1`, the Potency result is “inactive”. On to `O=C(NCCOC(=O)c1ccccc1C(=O)OCCNC(=O)c1cccnc1)c1cccnc1`, for which the Potency result was “inactive”. With `O=C1NCC(CN(c2ccccc2)c2ccccc2)O1` (stereo not given), the Potency entry is “inactive”. As for `COC(=O)c1c(NC(=O)c2cccnc2)sc(C)c1C`, the Potency result was “inactive”.

For `O=C(O)C(Cc1ccccc1)N1C(=O)/C(=C/C=C/c2ccco2)SC1=S` (stereo not given), the Potency is 2.51 µM (active).

For `Cc1ccccc1C(=O)Nc1ccc2nc3n(c(=O)c2c1)CCC3`, the Potency entry is “inactive”. For `CCc1c(O)nc(SCC(=O)Nc2ccccc2OC)[nH]c1=O` the value was “inactive”; for `CCN(CC)S(=O)(=O)c1ccc(Cl)c(NC(=O)COC(=O)c2c(C)noc2C)c1`, “inactive”. With `Nc1c(C(=O)Nc2ccc(Cl)cc2)oc2ccccc12`, the Potency entry was “inactive”. The result for `O=C(NCCN1C(=O)CSC1=O)C1CC(=O)N(c2ccccc2)C1` (stereo not given) reads “inactive”; that for `CSCC[C@H](NC(=O)C1CCN(S(=O)(=O)c2ccc(C)cc2)CC1)C(=O)NCc1ccco1`, “inactive”; that for `C=C(CCC(=O)c1ccccc1)C(=O)c1ccccc1`, “inactive”. The result for `CC1=NN(c2ccc(C)cc2)C(=O)/C1=C/c1ccc(-c2cc([N+](=O)[O-])ccc2O)o1` reads 11.2 µM (active); that for `CCc1ccccc1OCC(=O)Nc1ccc(N2CCCC2)cc1C`, 10 µM (active). Turning to `CCN(CC(=O)Nc1ccc(NC(C)=O)cc1)C(=O)c1ccc(N2CCC(C)CC2)c([N+](=O)[O-])c1`, the Potency entry was “inactive”. The result for `O=C1/C(=C/C=C/c2ccco2)SC(=S)N1c1ccc(O)cc1` reads 2.82 µM (active); that for `COc1ccc(C(=O)N/C(=C\c2cccs2)C(=O)N2CCN(C)CC2)cc1OC`, “inactive”.

`Cc1noc(C)c1NC(=O)Nc1ccc2c(c1)C(=O)N([C@H](C)CO)C[C@H](C)[C@@H](CN(C)S(=O)(=O)c1ccccc1)O2`: the Potency entry is “inactive”. As for `O=C(NC1CCCC1)C1C2C=CC(C2)C1C(=O)N1CCOCC1` (stereo not given), the Potency result was “inactive”.

`CCCNC(=O)NCc1ccc(N2CCCC2=O)cc1`: the Potency entry was “inactive”. Regarding `COC(=O)CC1Oc2ccc(C)cc2NC1=O` (stereo not given), the Potency entry is “inactive”.

For `CN(C)S(=O)(=O)c1ccc(C(=O)NCCN=C2NS(=O)(=O)c3ccccc32)cc1`, the Potency entry is “inactive”. The result for `CC(C)(C)C(=O)Nc1c2c(nc3c1CCC3)CCCC2` reads “inactive”.
